# Laboratory results from PubChem BioAssay AID588855 (National Center for Advancing Translational Sciences (NCATS), 2011).
# Hit rate of the full screen: of about 410,000 compounds, about 5,000 (1.2%) were called active. Another 13% or so got no clear call; they are omitted. Only a selection was taken, and actives are over-represented in it overall. A number with no mark means an inactive call. Calls follow the shape of the dose curve; as a rule, active = well fitted inhibition curve with a large enough effect; inconclusive = small, poorly fitted or top-dose-only effect; inactive = no such curve, though single readings can be large or run the other way.
# Experiment: qHTS for Inhibitors of TGF-b; also: nearly all actives have a fitted effect of over 65% in size
# Conditions: HepG2 CAGA-GFP TGF-b/SMAD3 reporter, GFP fluorescence, 18 h, TGF-beta stimulated, 500 pg/mL final; series mostly up to 46.1 µM; activity, negative = inhibition: at the top concentration
# Description: TGF-b is a main component in the TGF-b signaling pathway which plays diverse roles in cellular and development pathways. TGF-b is the mediated by the transcription factors Smads. Although the Smad-dependent pathway is the primary canonical TGF-b signaling node, TGF-b1 can also activate alternative signaling pathways, including those involving MAPK (ERK, JNK and p38). This interaction may mediate or enhance Smad-dependent responses, or can exert Smad-independent effects. The complexity of this signaling cascade allows the TGF-b superfamily to perform unique, overlapping or redundant functions. We believe that targeting the TGF-beta pathway at the Smad-transcription factor level may eliminate the consequences of disrupting the entire pathway and offer specificity without affecting other signaling pathways. Smad3 is the primary transducer of TGF-b's signals and Smad3 regulates many functions attributed to TGF-b signaling. We hypothesize that Smad3 inhibitors will selectively eliminate Smad3-specific TGF-beta signals without undesired off-target effects. We aim to identify Smad3-small molecule antagonists using a quantitative high throughput screening (qHTS) approach.
# A high-throughput assay was developed to screen the NIH Molecular Libraries Small Molecule Repository (MLSMR). This is a cell based assay, where TGF-b is tagged with GFP. A counterscreen is run that looks at cytotoxicity (please see summary AID).
# MH087449NIH Chemical Genomics Center [NCGC]
# NIH Molecular Libraries Probe Centers Network [MLPCN]
# Assay Submitter (PI): Sushil Rane, National Institute of […]
# Suspensions of trypsinized HEPG2 CAGA-GFP cells were dispensed into white, tissue culture-treated, solid 1536-well plates at 5uL/well (1000 cells/well final concentration) in DMEM medium supplemented with 1% FBS. Plates were incubated at 37 degrees C for 2 hours, after which 23 nL of compounds or DMSO were delivered to each well using a pin tool. One uL of recombinant TGF-beta in DMEM (1% FBS) was then dispensed (500 pg/mL final concentration), and plates were incubated at 37 degrees C for 18 hours. The plates were measured on an Acumen eX3 Explorer plate reader for GFP fluorescence (ex488/em500-530). GFP values were calculated by determining the mean GFP fluorescence of individual cells, and compiling these values for each well to determine a total well GFP signal. The %Activity was determined from the corrected fluorescence values. A titration of the known TGF-B inhibitor SB431542 was included to monitor plate performance, while unstimulated HEPG2 (-TGF-B) control wells were used to normalize %Activity of identified inhibitors; unstimulated wells corresponded to 100%Activity (full inhibition), while stimulated cell controls (+DMSO) were used to normalize 0%Activity (no inhibition).
# Concentration-response curves were fitted to the signals arising from the resulting fluorescence. The concentration-effect curves were then classified based on curve quality (r2), response magnitude and degree of measured activity, and compounds were subsequently categorized based on their curve class.
# Potency is read from the fitted curve at half-maximal effect.
Compound,Potency,"activity, negative = inhibition"
Cc1ncoc1C(=O)NCC1=C(c2cccc3ccccc23)C[C@@H]2CC[C@H]1N2Cc1ccco1,,-27.8%
COc1cc(C2c3cc4c(cc3C(O)C3COC(=O)C23)OCO4)cc(OC)c1OC (configuration not stated),,-56.2%
CSCCC(c1nnnn1C(C)(C)C)N1CCC(n2c(=O)[nH]c3ccccc32)CC1 (configuration not stated),,-13.8%
O=c1c2ccccc2nc(/C=C/c2ccc(F)cc2)n1-c1ccccc1O,10 µM (active),
CN(C)CCN(CC1CCCN(Cc2ccccc2F)C1)C(=O)Cc1ccc(F)c(F)c1 (configuration not stated),,-1.79%
COc1ccc2c(c1)NP(=S)(c1ccccc1)N2 (configuration not stated),,0%
COc1ccc2c(c1)[C@]13CCCCC1C(C2)N(C)CC3 (some centres not stated),,-24.2%
O=C(N/N=C/c1c(O)n(Cc2ccccc2)c(=O)[nH]c1=O)c1ccccc1,,-2.56%
CN1CCN(/N=C/c2c[nH]c3ccccc23)CC1,,8.85%
CCOC(=O)CNC(=O)N1Cc2cc(N3CCCCC3)ccc2-n2nncc2C1,,-17.2%
O=C1CC(=O)N(Cc2ccccc2)C(=O)N1CCCCCCN1C(=O)CC(=O)N(Cc2ccccc2)C1=O,,0%
Cn1cc(/C=C/c2nc3ccccc3c(=O)n2-c2ccccc2)c2ccccc21,,0.0962%
COc1c(O)ccc2c1-c1c3c(cc4c1C(C2)N(C)CC4)OCO3 (configuration not stated),,6.67%
O=P1(Oc2ccccc2)CC(O)C(O)C(COCc2ccccc2)O1 (configuration not stated),,-2.34%
CCN(CC)C(=O)c1ccc(NC(=O)c2sccc2-c2ccccc2)cc1,,-23.7%
CC(=O)OC1C2(CC3N4C(=O)C5(CO)SSC4(CC31O)C(=O)N5C)OC(C)C(C)(C)C2=O (configuration not stated),0.794 µM (active),
CC[C@H]1CN2CCc3cc(OC)c(OC)cc3[C@@H]2C[C@@H]1C[C@H]1NCCc2cc(OC)c(OC)cc21,0.0891 µM (active),
OC(Cn1c2ccccc2c2ccccc21)C[n+]1ccccc1 (configuration not stated),,-14.8%
CCOP(=S)(OCC)SCOC(=O)NCC(=O)OC,,-14.9%
O=c1c2ccccc2[nH]c(=S)n1-c1cccc(Cl)c1,,-2.46%
CC(=O)Nc1ccc(CC#N)cc1,,8.86%

Compound,Potency,"activity, negative = inhibition"
Cn1c(O)c(C=NCCCC(=O)O)c(=O)n(C)c1=O,,-7.57%
CC1CCCCN1Cc1cccnc1 (configuration not stated),,-4.61%
COc1ccc2cc1Oc1ccc(cc1)C[C@H]1c3cc(c(OC)cc3CCN1C)Oc1c(O)c(OC)cc3c1[C@H](C2)N(C)CC3,7.94 µM (active),
CCCCC(=O)N/N=C/c1c(O)n(CC)c(=S)n(CC)c1=O,22.4 µM (active),
ClCCN(CCCl)c1ccc(C=Nc2ccc(/C=C/c3ccnc4ccccc34)cc2)cc1,,-16.9%
CCCCCCCCCCCCn1ccc(=N)cc1,10 µM (active),
CC1(C)Cc2c(C#N)c(N3CCNCC3)nc(-c3ccco3)c2CS1,,0%
O=c1c2ccccc2nc(CBr)n1-c1ccc(Cl)cc1,,5.25%
N#Cc1c(Cl)c(Cl)c(Cl)c(C#N)c1Cl,0.251 µM (active),
CCOc1ccc(CNC(=O)c2cccc(Nc3nc4ccccc4n4nnnc34)c2)cc1OC,,63%
CN(C)CC1Oc2ccccc2OC1(O)c1ccccc1 (configuration not stated),2.82 µM (active),
CC(=O)c1ccc(OC(NC(=O)Cc2ccccc2)C(Cl)(Cl)Cl)cc1 (configuration not stated),,0.817%
C[C@H]1CN([C@@H](C)CO)C(=O)CCCn2nncc2CO[C@H]1CN(C)C(=O)Oc1ccccc1,,1.94%
CC(C)(C)c1ccc(CN2C(=O)CN=C(c3ccccc3)c3ccccc32)cc1,11.2 µM (active),
CC(=O)C1(O)CCC2C3CCC4=C(Cl)C(=O)CCC4(C)C3CCC21C (configuration not stated),,3.07%
CC1=C(C(=O)Nc2ccccc2)S(=O)(=O)CCO1,,5.26%
c1cc2c(c(NC3=NCCCS3)c1)CCCC2,,10.7%
CCOC(=O)c1cccc(C2=C(CNC(=O)c3ccncc3)[C@H]3CC[C@@H](C2)N3Cc2ccccc2)c1,,-12.1%
CN(C)C(=O)Oc1ccc(NC(=O)N2CCOCC2)cc1,,-16.7%
O=C(NCC1=C(c2ccc3ccccc3c2)C[C@@H]2CC[C@H]1N2Cc1ccco1)c1cccs1,,0.825%
COC(=O)C1=C(c2cc3ccccc3s2)C[C@@H]2CC[C@H]1N2C(=O)NCCO,,-5.77%
